Values joined by “and” are separate entries in the source; they are usually repeats but may differ in a detail not shown here. Identical values can stand only once. Screen size: about 370,000 compounds; about 3,100 (0.84%) were called active.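 Rule for the calls: active = inhibition above the mean of compounds lying between control limits plus 3 SD, set per campaign (cut at about 8.5% in these data); inactive = the rest.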 Shown is part of a subset that was picked to be rich in actives. Where a structure was tested more than once in an assay, its records may differ in their call.
target: Disintegrin and metalloproteinase domain-containing protein 17 (Homo sapiens) (UniProt P78536); assay: inhibition of ADAM17 peptide cleavage – biochemical, QFRET, primary screen (AID 720648); settings: recombinant ADAM17, EDANS/DABCYL FRET peptide cleavage; at 6.95 µM; stronger effect = higher value;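 note: 0% = DMSO-only wells as the low control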
Sequence (P78536 215-824 limits assumed): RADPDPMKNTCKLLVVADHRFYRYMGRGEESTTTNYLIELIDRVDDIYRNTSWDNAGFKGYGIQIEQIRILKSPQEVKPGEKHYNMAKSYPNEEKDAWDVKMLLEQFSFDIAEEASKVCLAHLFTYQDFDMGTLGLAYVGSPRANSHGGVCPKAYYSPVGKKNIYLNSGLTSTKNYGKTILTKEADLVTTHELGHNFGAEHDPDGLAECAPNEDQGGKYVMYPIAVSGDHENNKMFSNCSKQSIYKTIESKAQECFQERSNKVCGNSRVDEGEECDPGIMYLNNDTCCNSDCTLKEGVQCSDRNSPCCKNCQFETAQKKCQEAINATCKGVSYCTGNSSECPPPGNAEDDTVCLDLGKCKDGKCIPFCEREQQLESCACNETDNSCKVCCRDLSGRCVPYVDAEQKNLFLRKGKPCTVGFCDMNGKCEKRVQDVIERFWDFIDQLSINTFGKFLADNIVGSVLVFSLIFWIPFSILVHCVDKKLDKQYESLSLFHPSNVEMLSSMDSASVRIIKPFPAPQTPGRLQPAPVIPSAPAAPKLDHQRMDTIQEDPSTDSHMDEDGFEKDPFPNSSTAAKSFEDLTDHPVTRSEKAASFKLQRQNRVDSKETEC

Compound	inhibition
CC(C)(C)c1ccc(CSc2nnc(-c3cccs3)o2)cc1	-1.78% (inactive)
CCCC(=O)Nc1cccc(NC(=S)NC(=O)C(C)Oc2ccc(Cl)cc2Cl)c1 (stereo not given)	2.78% (inactive)
Cc1cc(C)nc(NC(=S)N2CCN(c3ccc(C(F)(F)F)cn3)CC2)c1	-0.9% (inactive)
CCCCNC(=O)C[C@H]1C[C@@]2(C(=O)OC)C(=C[C@H](COCc3ccccc3)O[C@@H]2C)N(Cc2ccc(Cl)cc2Cl)C1=O	1.2% (inactive)
COc1ccc(C(CNC(=O)c2cc(S(=O)(=O)Nc3cccc(C)c3)ccc2C)N2CCCC2)cc1 (stereo not given)	10.3% (active)
O=C(Nc1ccc(C(=O)NCc2ccccc2Cl)cc1)C1=CSCCO1	10.3% (active)
C[C@@H](NC(=O)c1nc[nH]c1C(=O)N1CCN(C(=O)OC(C)(C)C)CC1)c1ccccc1	-5.12% (inactive)
COCCNC(=O)C(c1ccc(C)o1)N(Cc1ccccc1)C(=O)Cn1nnc2ccccc21 (stereo not given)	9.14% (active)
Nn1c(SCC(=O)Nc2cccc3ccccc23)nnc1-c1cc(-c2ccc(F)cc2)n[nH]1	-1.2% (inactive)
CC(C)(C)OC(=O)N1CCC(NC(=O)c2[nH]cnc2C(=O)N[C@@H](Cc2ccccc2)C(=O)OCc2ccccc2)CC1	14.3% (active)
C(=C\c1ccccc1)/CSc1nnc(-c2cccnc2)n1Cc1ccco1	-2.99% (inactive)
CCC(C)(C)NC(=O)C(c1cccn1C)N(Cc1ccc(C)cc1)C(=O)Cn1nnc2ccccc21 (stereo not given)	0.71% (inactive)
O=C(NCc1ccco1)C1CCCN(S(=O)(=O)c2ccc(Cl)s2)C1 (stereo not given)	-1.38% (inactive)
NNC(=O)C1CCCn2c1nc1sc3c(c1c2=O)CCCC3 (stereo not given)	11.2% (active)
COc1ccc(C(=O)Nc2ccc3nc(N4CCCCC4)cc(C)c3c2)cc1OC	-7.57% (inactive)
C=CCN1C(=O)[C@H](CC(=O)N2CCN(C(=O)OCC)CC2)[C@@]2(C(=O)OCC)CCCC=C12	-4.33% (inactive)
COc1ccc(-n2c(SCC(=O)Nc3ccc4cn[nH]c4c3)nnc2-c2cccnc2)cc1	2.47% (inactive)
O=C(COc1ccccc1)Nc1nonc1NC(=O)COc1ccccc1	-4.34% (inactive)
CNC(=O)c1[nH]cnc1C(=O)N[C@@H](CC(C)C)C(=O)OCc1ccccc1	1.89% (inactive)
CCOc1ccc2nc(Cl)c(C3CC(c4ccccc4)=NN3C(=O)c3cccs3)cc2c1 (stereo not given)	-2.13% (inactive)
CN(Cc1ccc(F)cc1)C(=O)COc1ccc2ccccc2c1	-3.83% (inactive)
CC1C(=O)N(Cc2cn(Cc3ccco3)nn2)CCS(=O)(=O)N1Cc1ccc(-c2cccc(CO)c2)cc1 (stereo not given)	0.84% (inactive)

Compound	inhibition
O=S(=O)(Oc1ccccc1C(=S)N1CCOCC1)c1ccc(Cl)cc1	-1.11% (inactive)
CCOc1ccccc1CNS(=O)(=O)c1cc(-c2cc(C)no2)ccc1C	10.2% (active)
CC1Cc2ccccc2N1S(=O)(=O)c1cccc(C(=O)OCC(=O)N2CCOCC2)c1 (stereo not given)	-5.91% (inactive)
O=C(CSc1ccccc1)Nc1cc(Cl)ccc1Oc1ccccc1	2.94% (inactive)
O=S1(=O)c2c(cccc2N2CC[C@H](O)C2)O[C@@H]2CCN1C2	-10.8% (inactive)
CCOC(=O)[C@]12CCCCC/C=C\1N(Cc1ccc(OC)cc1)C(=O)[C@H]2CC(=O)NCc1ccc(C)o1	-1.43% (inactive)
O=C(CSCc1ccc(Br)cc1)Nc1ccc(S(=O)(=O)N2CCCCCC2)cc1	12.9% (active)
CCOC(=O)C(=O)N(Cc1ccccc1)c1ccccc1C(=O)Nc1cc(OC)ccc1OC	4.35% (inactive)
CCOC(=O)[C@@]12CCC3=C1N(CCC3)C(=O)[C@H](CC(=O)N1CCN(C(=O)c3ccco3)CC1)C2	-6.34% (inactive)
O=C(Nc1cc(-c2ccccc2)nn1-c1ccccc1F)c1ccc([N+](=O)[O-])cc1	2.52% (inactive)
CC(=O)N1CCc2cc(S(=O)(=O)NCCC(=O)N3CCCC3)ccc21	-3.27% (inactive)
COc1ccc(-c2cc(-c3nnc(SCC(=O)Nc4cccc5ccccc45)n3N)[nH]n2)cc1	-3.93% (inactive)
COCCCNC(=O)/C(C#N)=C/c1c(N2CCCCCC2)nc2ccccn2c1=O	-451% (inactive)
CCOC(=O)c1c(Cc2ccc(Cl)cc2)c[nH]c1C	11.1% (active)
CC(=O)c1cc(-c2ccc3ccccc3c2)c(=O)n2c1CCC2	-8.84% (inactive)
O=C1CCC2(CCC(c3ccc(Cl)cc3)CC2)N1CCO (stereo not given)	1.61% (inactive)
CCCCOCCCNC(=O)C[C@H]1C[C@@]2(C(=O)OC)C(=C[C@H](COCc3ccccc3)O[C@@H]2C)N(Cc2cccc3ccccc23)C1=O	6.38% (inactive)
CCOc1ccc(N2C(=O)CC(N(CCc3ccc(OC)c(OC)c3)C(=S)Nc3ccccc3)C2=O)cc1 (stereo not given)	9.32% (active) and 1.43% (inactive)
S=C(NCc1ccc(Cl)cc1)NC12CC3CC(CC(C3)C1)C2	14.9% (active)
CN(C(N)=NC(=O)/C=C/c1ccccc1)C(C#Cc1ccccc1)Cc1ccccc1 (stereo not given)	0.96% (inactive)
Cc1nnc(SCC(=O)Nn2cnnc2)s1	8.83% (active)
COc1ccc(-n2c(COc3ccccc3)nnc2SCC(=O)Nc2ccc3c(c2)OCO3)cc1	4.09% (inactive)

Compound	inhibition
O=C1CSC(c2ccc(Cl)cc2)N1 (stereo not given)	-1% (inactive)
Cc1ccc(S(=O)(=O)NCCSc2ccccc2)cc1[N+](=O)[O-]	10.7% (active)
N#C/C(=C\c1cccnc1)C(=O)Nc1ccc(SC(F)F)cc1	2.16% (inactive)
Nn1c(SCC(=O)Nc2ccc(S(N)(=O)=O)cc2)nnc1-c1n[nH]c2c1CCC2	-1.11% (inactive)
COc1ccc(Cn2ccc3ccc(-c4ccc5ccn(Cc6ccccc6C)c5c4)cc32)cc1	-14.6% (inactive)
CCCCCC(=O)N1C[C@H](O)[C@@H](n2cc(COC(=O)c3ccccc3)nn2)C[C@@H]1c1ccc(C)cc1	8.64% (active)
CN(NS(=O)(=O)c1cccs1)c1ncc(C(F)(F)F)cc1Cl	-1.66% (inactive)
COc1ccc(C(=O)C2CCCN(S(=O)(=O)c3cccc(C)c3)C2)c(C)c1 (stereo not given)	12.6% (active)
CN1C(=O)C(CC(=O)Nc2ccccc2)S/C1=N/c1nccs1 (stereo not given)	-3.53% (inactive)
O=S1(=O)c2c(cccc2N2CCSCC2)Oc2ccccc2CN1Cc1cn(Cc2ccc(F)cc2)nn1	-0.02% (inactive)
CC(CCN1CCC(C(O)(c2ccccc2)c2ccccc2)CC1)Oc1ccc(C(F)(F)F)cc1 (stereo not given)	3.8% (inactive)
CCN(Cc1ccccc1)S(=O)(=O)c1cc(C(=O)O)ccc1OC	0.35% (inactive)
CCOC(=O)[C@]12CCCC=C1N(CCCOC)C(=O)[C@@H]2CC(=O)N1CCOCC1	2.05% (inactive)
CC(C)c1ccc(S(=O)(=O)N2CCN(C(C)C(=O)NC3CCCC3)CC2)cc1 (stereo not given)	0.12% (inactive)
CCOc1ccc(S(=O)(=O)NCCSc2ccccc2)cc1	6.1% (inactive)
C[C@H](CO)N1C[C@H](C)[C@@H](CN(C)C(=O)C2CCCCC2)OCc2cnnn2CCCC1=O	3% (inactive)
Cc1ccc(CN2CCCCC(NC(=O)C3CCCCC3)C2=O)cc1 (stereo not given)	1.84% (inactive)
Cn1c(Nc2ccccc2)cc(=O)n(C)c1=O	-0.84% (inactive)
Cc1cc(Nc2ccccc2)n(C(=O)c2ccc(N)cc2)n1	8.62% (active)
COc1ccc(N2CCN(CCNS(=O)(=O)c3ccc(C(C)(C)C)cc3)CC2)cc1	1.38% (inactive)
COc1ccc(CCNc2cc(N3CCN(C(=O)c4ccccc4OC)CC3)ccc2[N+](=O)[O-])cc1OC	-5.46% (inactive)
CCCC[C@H](C(=O)N(CC)c1ccccc1)[C@@H](O)c1ccc2ccccc2c1	4.5% (inactive)

Compound	inhibition
Cc1cc(NS(=O)(=O)c2ccc(NC(=O)CSc3nnc(-c4ccc(C(C)(C)C)cc4)n3Cc3ccco3)cc2)nc(C)n1	0.8% (inactive)
Cc1onc(C(=O)NN)c1-c1csc(COc2ccccc2)n1	9% (active)
COc1cc(NC(=O)C2CCCN(S(=O)(=O)c3ccc(C(C)(C)C)cc3)C2)cc(OC)c1 (stereo not given)	3.29% (inactive)
COc1ccc(CCN(C(=O)COc2ccccc2)c2nc(-c3ccccc3)cs2)cc1OC	9.24% (active)
CC1Cc2ccccc2N1C(=O)CSc1nc2ccccc2o1 (stereo not given)	2.14% (inactive)
COc1ccc(F)cc1S(=O)(=O)N1CCCCC1	-4.65% (inactive)
COc1ccc(C2(c3ccc(OC)cc3)NC(=O)N(CC(=O)Nc3cc(C)on3)C2=O)cc1	2.54% (inactive)
CCCn1nc(C(=O)NNC(=O)CSCC(=O)Nc2cc(C)on2)c2ccccc2c1=O	11.3% (active)
Cc1cc(C)c(C#N)c(SCc2ccc3c(c2)OCO3)n1	-0.68% (inactive)
CCN(CC)C(=O)CC[C@H]1CC[C@]2(CCCN(Cc3ccc(Cl)cc3)C2)O1	1.61% (inactive)
Cc1ccc(NC(=O)Nc2cc(C)nn2-c2ccccc2)cc1	-1.4% (inactive)
COc1ccc(CC(N)c2csc(NC(=O)Nc3ccc(C(C)C)cc3)n2)cc1 (stereo not given)	2.77% (inactive)
COc1ccc(CN(C(=O)c2cccs2)c2nccs2)cc1OC	0.3% (inactive)
C=CCN1C(=O)[C@@H](CC(=O)NCCCCc2ccccc2)[C@]2(C(=O)OCC)CCCCC/C=C/12	3.44% (inactive)
CC(c1c[nH]c2ccccc12)c1c(-c2ccccc2)n(C)c2ccccc12 (stereo not given)	-2.38% (inactive)
COc1ccc(C(=O)NC2CC(C)(C)NC(C)(C)C2)cc1OC	-2.12% (inactive)
C=CCOC/C=C/C#CCN(CC=C)Cc1ccc(OC)cc1OC	-0.84% (inactive)
CC(C)C(C#CC1CC1)N(Cc1ccc2c(c1)OCO2)C(N)=NC(=O)/C=C/c1cccc(C(F)(F)F)c1 (stereo not given)	-3.71% (inactive)
COc1ccc2c(C(C)c3ccc(N)cc3)cn(C)c2c1 (stereo not given)	1.72% (inactive)

From PubChem BioAssay AID720648 (The Scripps Research Institute Molecular Screening Center, 2013)
